# Inconclusive results are not listed. Activity calls are given as the source filed them. The call rests on the fitted dose curve; in most records, active means well fitted curve in the direction sought with a large enough effect; inconclusive means small, poorly fitted or top-dose-only effect, or another doubt; inactive means no such curve, though single readings can be large; an effect the other way counts as inactive or inconclusive. Where a SMILES comes first, the peptide text is derived from it. Bridges are numbered along the chain shown (N, C = ends). [ ]: non-standard residue; d: D form. hArg = N=C(N)NCCCC[C@H](N)C(=O)O; Mpa = O=C(O)CCS
# Test: qHTS of pediatric cancer cell lines to identify multiple opportunities for drug repurposing: Primary screen for control Hh wild type fibroblast cells (AID 1347106);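 further: a drop in luminescence marks cytotoxicity and a rise apparent proliferation; nearly all actives have a fitted effect of over 55% in size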
# Settings: Hh wild-type fibroblast viability, CellTiter-Glo luminescence, 48 h; series mostly up to 46 µM
# In short: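 Cells (500-1,000/well) in growth media were settled 5 h at 37 degrees C, then given compounds for 48 h. Viability was read as CellTiter-Glo luminescence. Primary runs used MIPE at 11 points (0.78 nM-46 µM) and NPC at 8 points (0.59 nM-46 µM); follow-ups used 11 points.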
# On the % scale 0 is the no-effect control and ±100 the full control effect.
SMILES,outcome,"activity change, negative = cytotoxic"
CC(=O)NS(=O)(=O)c1ccc(N)cc1,inactive,–
CCCCCC(C)N (stereo not given),inactive,–
CCCCCCCCCCC(CO)CCCCCCCC (stereo not given),inactive,–
CC1(c2ccccc2)OC(C(=O)O)=CC1=O (stereo not given),inactive,–
NC(=O)NS(=O)(=O)c1ccc(N)cc1,inactive,–
CN1CCCN=C1COC(=O)C(O)(c1ccccc1)C1CCCCC1 (stereo not given),inactive,–
CC[C@H](C)[C@H](N)C(=O)O,inactive,–
OCC(O)CS (stereo not given),inactive,–
CO[C@@]1(NC(=O)C(C(=O)O)c2ccc(O)cc2)C(=O)N2C(C(=O)O)=C(CSc3nnnn3C)CO[C@@H]21 (stereo not given in full),inactive,–
Cn1c([N+](=O)[O-])cnc1COC(N)=O,inactive,–
CCN1CC(CCN2CCOCC2)C(c2ccccc2)(c2ccccc2)C1=O (stereo not given),inactive,–
NCC1CCC(C(=O)Oc2ccc(CCC(=O)O)cc2)CC1 (stereo not given),inactive,–
C[n+]1ccccc1/C=N/O,inactive,–
COc1ccc(O)cc1,inactive,–
NC(=O)[C@@H]1CSSCCC(=O)N[C@@H](CCCCN=C(N)N)C(=O)NCC(=O)N[C@@H](CC(=O)O)C(=O)N[C@@H](Cc2c[nH]c3ccccc23)C(=O)N2CCC[C@H]2C(=O)N1 ([Mpa][hArg]GDWPC-NH2; disulfide 1-7),inactive,–
CCCCCCCCCCCCCCCCN,inactive,–
COc1ccc(Cc2cnc(N)nc2N)cc1OC,inactive,–
CCOC(=O)c1cccnc1,inactive,–
CC1(C)S[C@@H]2[C@H](N=CN3CCCCCC3)C(=O)N2[C@H]1C(=O)O,inactive,–

SMILES,outcome,"activity change, negative = cytotoxic"
O=c1[nH]cnc2nc[nH]c12,inactive,–
CCCCCCCCCCCCCCCCCCO,inactive,–
COCC(=O)Nc1c(I)c(C(=O)NCC(O)CO)c(I)c(C(=O)N(C)CC(O)CO)c1I (stereo not given),inactive,–
COc1nccnc1NS(=O)(=O)c1ccc(N)cc1,inactive,–
O=c1[nH]c(=O)n([C@H]2C[C@H](O)[C@@H](CO)O2)cc1I,inactive,–
CCN(CC)CCc1nc(-c2ccccc2)no1,inactive,–
O=C1C(c2[nH]c3ccccc3c2O)=Nc2ccccc21,inactive,–
CCCCCCCC(=O)OCC(O)CO (stereo not given),inactive,–
O=C(O)Cc1ccc(CCNS(=O)(=O)c2ccc(Cl)cc2)cc1,inactive,–
Nc1c2c(nc3c1CCC3)CCCC2,inactive,–
CCN(CC)C(=O)c1cccc(C)c1,inactive,–
CCCNC(C)(C)COC(=O)c1ccccc1,inactive,–
CC(C)(C)C(=O)OCOC(=O)[C@@H]1N2C(=O)[C@@H](NC(=O)[C@H](N)c3ccccc3)[C@H]2SC1(C)C,inactive,–
Cc1c(Cn2ccnc2)c2ccccc2n1CCC(=O)O,inactive,–
CC1CCN(CCCC(=O)c2ccc(F)cc2)CC1,inactive,–
CC(=O)Nc1ccc(OCCOCCOc2ccc(NC(C)=O)cc2)cc1,inactive,–
CCCCCCCCCCOc1cc2c(=O)c(C(=O)OCC)c[nH]c2cc1OCC,–,1.24% [at 4.84 µM] (inactive)
O=C1CC[C@@H](C(=O)O)N1,inactive,–

# Test: qHTS of pediatric cancer cell lines to identify multiple opportunities for drug repurposing: Primary screen for Rh30 cells (AID 1347107); further: nearly all actives have a fitted effect of over 75% in size
# Settings: Rh30 rhabdomyosarcoma viability, CellTiter-Glo luminescence, 48 h; series mostly up to 46 µM
# In short: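 Viability after 48 h compound treatment at 37C, 500-1,000 cells/well, read as ATP luminescence with CellTiter-Glo. Primary screens used 11-point (MIPE, 0.78 nM-46 µM) or 8-point (NPC, 0.59 nM-46 µM) final concentrations; follow-up screens used 11-point dilutions.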
SMILES,outcome,"activity change, negative = cytotoxic"
CC(=O)NS(=O)(=O)c1ccc(N)cc1,inactive,–
CCCCCC(C)N (stereo not given),inactive,–
CCCCCCCCCCC(CO)CCCCCCCC (stereo not given),inactive,–
CC1(c2ccccc2)OC(C(=O)O)=CC1=O (stereo not given),inactive,–
NC(=O)NS(=O)(=O)c1ccc(N)cc1,inactive,–
CN1CCCN=C1COC(=O)C(O)(c1ccccc1)C1CCCCC1 (stereo not given),inactive,–
CC[C@H](C)[C@H](N)C(=O)O,inactive,–
OCC(O)CS (stereo not given),inactive,–
CO[C@@]1(NC(=O)C(C(=O)O)c2ccc(O)cc2)C(=O)N2C(C(=O)O)=C(CSc3nnnn3C)CO[C@@H]21 (stereo not given in full),inactive,–
Cn1c([N+](=O)[O-])cnc1COC(N)=O,inactive,–
CCN1CC(CCN2CCOCC2)C(c2ccccc2)(c2ccccc2)C1=O (stereo not given),inactive,–
NCC1CCC(C(=O)Oc2ccc(CCC(=O)O)cc2)CC1 (stereo not given),inactive,–
C[n+]1ccccc1/C=N/O,inactive,–
COc1ccc(O)cc1,inactive,–
NC(=O)[C@@H]1CSSCCC(=O)N[C@@H](CCCCN=C(N)N)C(=O)NCC(=O)N[C@@H](CC(=O)O)C(=O)N[C@@H](Cc2c[nH]c3ccccc23)C(=O)N2CCC[C@H]2C(=O)N1 ([Mpa][hArg]GDWPC-NH2; disulfide 1-7),inactive,–
CCCCCCCCCCCCCCCCN,inactive,–
COc1ccc(Cc2cnc(N)nc2N)cc1OC,inactive,–
CCOC(=O)c1cccnc1,inactive,–
CC1(C)S[C@@H]2[C@H](N=CN3CCCCCC3)C(=O)N2[C@H]1C(=O)O,inactive,–

SMILES,outcome,"activity change, negative = cytotoxic"
O=c1[nH]cnc2nc[nH]c12,inactive,–
CCCCCCCCCCCCCCCCCCO,inactive,–
COCC(=O)Nc1c(I)c(C(=O)NCC(O)CO)c(I)c(C(=O)N(C)CC(O)CO)c1I (stereo not given),inactive,–
COc1nccnc1NS(=O)(=O)c1ccc(N)cc1,inactive,–
O=c1[nH]c(=O)n([C@H]2C[C@H](O)[C@@H](CO)O2)cc1I,inactive,–
CCN(CC)CCc1nc(-c2ccccc2)no1,inactive,–
O=C1C(c2[nH]c3ccccc3c2O)=Nc2ccccc21,inactive,–
CCCCCCCC(=O)OCC(O)CO (stereo not given),inactive,–
O=C(O)Cc1ccc(CCNS(=O)(=O)c2ccc(Cl)cc2)cc1,inactive,–
COc1ccc(-c2cc(=O)c3c(O)cc(O[C@@H]4O[C@H](CO[C@@H]5O[C@@H](C)[C@H](O)[C@@H](O)[C@H]5O)[C@@H](O)[C@H](O)[C@H]4O)cc3o2)cc1O,inactive,–
Nc1c2c(nc3c1CCC3)CCCC2,inactive,–
CCN(CC)C(=O)c1cccc(C)c1,inactive,–
CCCNC(C)(C)COC(=O)c1ccccc1,inactive,–
CC(C)(C)C(=O)OCOC(=O)[C@@H]1N2C(=O)[C@@H](NC(=O)[C@H](N)c3ccccc3)[C@H]2SC1(C)C,inactive,–
Cc1c(Cn2ccnc2)c2ccccc2n1CCC(=O)O,inactive,–
CC1CCN(CCCC(=O)c2ccc(F)cc2)CC1,inactive,–
CC(=O)Nc1ccc(OCCOCCOc2ccc(NC(C)=O)cc2)cc1,inactive,–
CCCCCCCCCCOc1cc2c(=O)c(C(=O)OCC)c[nH]c2cc1OCC,–,19.2% [at 4.84 µM] (inactive)
O=C1CC[C@@H](C(=O)O)N1,inactive,–

# — PubChem BioAssay (NCATS)
